From the supplement of paper PMC10849652 come the findings set out here.

Targets with a hit are over-represented here; the source holds about 8,800 in all. About 0.5% of all pairs of compound and target were hits. Values without a mark were called inactive.

What all share (test): log2 fold change, soluble protein after heating vs DMSO (PISA); higher = thermal stabilisation; K562 lysate, 10 uM; active = over 0.2 and 3.5 SD of the protein, either way, in both replicates (recomputed)
Compound in experiment [1]: CS(=O)(=O)CCNCc1ccc(-c2ccc3ncnc(Nc4ccc(OCc5cccc(F)c5)c(Cl)c4)c3c2)o1 [lapatinib]
A digest of the protocol:
(§1)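 Dounce homogenisation of K562 pellets in PBS pH 7.4 with 1 mM MgCl2 produced a crude extract, used at 1 mg/mL protein. Exposure to 10 μM compound lasted 30 min, and aliquots were then heated for 3 min across 48°C-58°C, pooled and brought to 0.5% NP-40 at 4°C. The supernatant after 21,000xg for 90 min was quantified by TMTpro 16plex LC-MS/MS with channel sums equalised. Duplicate values are given as log-two fold change in thermal stability relative to solvent controls.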

Compound in experiment [2]: CS(=O)(=O)N1CCN(Cc2cc3nc(-c4cccc5[nH]ncc45)nc(N4CCOCC4)c3s2)CC1 [pictilisib]
Put shortly: as §1

Compound in experiment [3]: C[C@@H](Oc1cc(-c2cnn(C3CCNCC3)c2)cnc1N)c1c(Cl)ccc(F)c1Cl [crizotinib]
Put shortly: as §1

Compound in experiment [4]: C[C@H](C1=CC=C(C=C1)C(=O)NC2=C3C=CNC3=NC=C2)N
A digest of the protocol: as §1

Compound in experiment [5]: C[C@H](Nc1ncnc2nc[nH]c12)c1cc2cccc(Cl)c2c(=O)n1-c1ccccc1 [duvelisib]
Put shortly:
as §1

Compound in experiment [6]: Cc1cc(Nc2cc(CN3CCOCC3)c3nc(C)c(Cc4ccc(Cl)cc4F)n3n2)n[nH]1 [gandotinib]
Put shortly:
as §1

Compound in experiment [7]: Cc1cc(Nc2cc(N3CCN(C)CC3)nc(Sc3ccc(NC(=O)C4CC4)cc3)n2)n[nH]1 [tozasertib]
A digest of the protocol: as §1

Compound in experiment [8]: Cc1ccc(-n2nc(C(C)(C)C)cc2NC(=O)Nc2ccc(OCCN3CCOCC3)c3ccccc23)cc1 [doramapimod]
Put shortly:
as §1

Compound in experiment [9]: Cc1ccc(NC(=O)c2ccc(CN3CC[C@H](N(C)C)C3)c(C(F)(F)F)c2)cc1Nc1nccc(-c2cncnc2)n1 [bafetinib]
A digest of the protocol: as §1

Compound in experiment [10]: Cc1cccc(CC(=O)N2CCc3c2ccc(-c2cn(C)c4ncnc(N)c24)c3F)n1
A digest of the protocol:
as §1

Compound in experiment [11]: Cc1cn(-c2cc(NC(=O)c3ccc(C)c(Nc4nccc(-c5cccnc5)n4)c3)cc(C(F)(F)F)c2)cn1 [nilotinib]
Put shortly: as §1

Compound in experiment [12]: Cc1nc(Nc2n[nH]c3c2CN(C(=O)N[C@H](CN(C)C)c2ccccc2)C3(C)C)c2sccc2n1
A digest of the protocol: as §1

Compound in experiment [13]: Cc1nc(Nc2ncc(C(=O)Nc3c(C)cccc3Cl)s2)cc(N2CCN(CCO)CC2)n1 [dasatinib]
A digest of the protocol: as §1

Compound in experiment [14]: Cc1ncc(-c2ccnc(Nc3ccc(S(C)(=O)=O)cc3)n2)n1C(C)C
A digest of the protocol: as §1

Compound in experiment [15]: Cn1cc(-c2ccc3c(c2)CCN3C(=O)Cc2cccc(C(F)(F)F)c2)c2c(N)ncnc21
Put shortly: as §1

Compound in experiment [16]: Cn1cc(CNCC2CCN(c3ncc(C(=O)NO)cn3)CC2)c2ccccc21 [quisinostat]
A digest of the protocol:
as §1

Compound in experiment [17]: Cn1cncc1[C@@](N)(c1ccc(Cl)cc1)c1ccc2c(c1)c(-c1cccc(Cl)c1)cc(=O)n2C [tipifarnib]
A digest of the protocol:
as §1

Compound in experiment [18]: NC(=O)Nc1cc(-c2cccc(F)c2)sc1C(=O)N[C@H]1CCCNC1
Put shortly: as §1

Compound in experiment [19]: NC(=O)c1cnc(N[C@@H]2CCCC[C@@H]2N)nc1Nc1cccc(-n2nccn2)c1
A digest of the protocol:
as §1

Compound in experiment [20]: NC1(c2ccc(-c3nc4ccn5c(=O)[nH]nc5c4cc3-c3ccccc3)cc2)CCC1
Put shortly: as §1

Sequence of UniProt Q96AB3 (Q96AB3 whole entry, looked up): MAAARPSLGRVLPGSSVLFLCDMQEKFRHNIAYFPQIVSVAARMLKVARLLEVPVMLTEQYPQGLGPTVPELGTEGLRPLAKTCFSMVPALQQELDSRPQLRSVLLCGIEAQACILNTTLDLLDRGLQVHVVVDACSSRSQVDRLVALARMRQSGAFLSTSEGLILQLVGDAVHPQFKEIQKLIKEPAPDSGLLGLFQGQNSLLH
Sequence of UniProt Q1KMD3 (Q1KMD3 whole entry, looked up): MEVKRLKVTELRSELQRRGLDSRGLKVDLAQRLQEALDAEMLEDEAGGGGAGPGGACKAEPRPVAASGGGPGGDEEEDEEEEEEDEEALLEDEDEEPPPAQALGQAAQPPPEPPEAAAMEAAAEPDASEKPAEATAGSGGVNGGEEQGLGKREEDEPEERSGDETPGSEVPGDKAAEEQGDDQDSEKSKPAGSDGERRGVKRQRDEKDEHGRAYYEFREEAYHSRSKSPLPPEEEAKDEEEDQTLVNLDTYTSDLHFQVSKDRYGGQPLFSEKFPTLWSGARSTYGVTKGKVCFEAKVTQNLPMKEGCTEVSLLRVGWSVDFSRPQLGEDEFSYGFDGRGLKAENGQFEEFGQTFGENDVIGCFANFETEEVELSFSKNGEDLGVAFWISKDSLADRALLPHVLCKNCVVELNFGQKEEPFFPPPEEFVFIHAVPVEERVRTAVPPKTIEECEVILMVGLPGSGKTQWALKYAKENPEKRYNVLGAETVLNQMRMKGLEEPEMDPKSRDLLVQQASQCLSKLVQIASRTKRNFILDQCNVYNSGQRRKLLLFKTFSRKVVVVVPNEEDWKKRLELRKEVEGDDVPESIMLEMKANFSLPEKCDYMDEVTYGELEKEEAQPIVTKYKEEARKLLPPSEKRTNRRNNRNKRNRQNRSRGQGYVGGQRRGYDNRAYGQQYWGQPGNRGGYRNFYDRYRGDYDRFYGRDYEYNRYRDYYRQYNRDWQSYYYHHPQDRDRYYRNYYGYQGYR
Sequence of UniProt Q13547 (Q13547 whole entry, looked up): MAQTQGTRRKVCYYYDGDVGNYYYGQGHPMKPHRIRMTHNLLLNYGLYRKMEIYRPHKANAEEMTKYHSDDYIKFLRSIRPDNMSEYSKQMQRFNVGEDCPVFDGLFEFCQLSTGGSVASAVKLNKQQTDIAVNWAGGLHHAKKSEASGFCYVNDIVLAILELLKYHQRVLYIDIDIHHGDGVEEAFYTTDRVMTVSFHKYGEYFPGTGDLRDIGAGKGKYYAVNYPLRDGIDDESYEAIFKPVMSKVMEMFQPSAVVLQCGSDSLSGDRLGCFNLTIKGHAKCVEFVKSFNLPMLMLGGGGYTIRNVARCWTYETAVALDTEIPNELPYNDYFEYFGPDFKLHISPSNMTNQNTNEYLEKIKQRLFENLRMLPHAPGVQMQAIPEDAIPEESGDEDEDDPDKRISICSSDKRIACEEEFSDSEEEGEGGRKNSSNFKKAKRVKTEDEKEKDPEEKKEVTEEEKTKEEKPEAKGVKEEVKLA
Sequence of UniProt Q8WVV9 (Q8WVV9 whole entry, looked up): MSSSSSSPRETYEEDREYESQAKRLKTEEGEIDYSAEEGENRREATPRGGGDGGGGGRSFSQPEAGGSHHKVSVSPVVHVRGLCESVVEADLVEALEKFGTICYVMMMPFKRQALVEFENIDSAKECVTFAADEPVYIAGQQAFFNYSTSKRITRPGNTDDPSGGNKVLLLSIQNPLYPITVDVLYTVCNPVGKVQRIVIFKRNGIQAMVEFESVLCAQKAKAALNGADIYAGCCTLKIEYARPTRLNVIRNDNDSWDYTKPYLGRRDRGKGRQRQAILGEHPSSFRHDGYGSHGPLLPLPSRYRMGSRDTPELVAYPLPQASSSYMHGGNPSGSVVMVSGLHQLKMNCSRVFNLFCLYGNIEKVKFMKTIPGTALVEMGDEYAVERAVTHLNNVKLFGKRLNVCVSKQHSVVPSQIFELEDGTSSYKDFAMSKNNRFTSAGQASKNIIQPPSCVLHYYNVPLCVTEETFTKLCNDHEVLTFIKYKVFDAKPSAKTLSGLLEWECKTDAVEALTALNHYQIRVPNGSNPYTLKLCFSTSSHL

On to HNRNPLL (UniProt Q8WVV9), for which the log2 fold change was 0.017 in experiment [1]; -0.026 in [2]; -0.038 in experiment [3]; -0.01 in experiment [4]; -0.016 in experiment [5]; -0.031 in experiment [6]. The log2 fold change was 0 in experiment [7]; 0.01 in experiment [8]; -0.031 in [9]; 0.027 in experiment [10]; -0.031 in experiment [11]; 0.009 in [12]. In addition, the log2 fold change in experiment [13] was -0.019; in experiment [14], 0.008; in experiment [15], -0.001; in [16] it was -0.063; in experiment [17], -0.008; in [18], 0.001. For the same target, the log2 fold change was 0.015 in experiment [19] and -0.013 in experiment [20].

As to HNRNPUL2 (UniProt Q1KMD3), the log2 fold change was -0.037 in experiment [1]; -0.028 in experiment [2]; -0.033 in experiment [3]; -0.002 in experiment [4]; 0.012 in experiment [5]; -0.005 in [6]. Further, the log2 fold change in [7] was 0.009; in [8], -0.008; in experiment [9] it was -0.009; in experiment [10], 0.043; in [11] it was -0.037; in experiment [12], 0.02. For the same target, the log2 fold change was 0.002 in experiment [13]; 0.009 in [14]; -0.005 in [15]; -0.046 in [16]; 0.008 in experiment [17]; 0 in experiment [18]. Moreover, the log2 fold change was 0.004 in [19] and -0.008 in experiment [20].

Take HDAC1 (UniProt Q13547): the log2 fold change in experiment [1] was 0.004; in [2] it was 0.01; in experiment [3], -0.014; in experiment [4] it was -0.04; in experiment [5], -0.029; in [6], -0.004. In addition, the log2 fold change in experiment [7] was -0.015; in experiment [8] it was 0.006; in experiment [9] it was 0.036; in experiment [10], 0.036; in experiment [11], 0.01; in [12] it was -0.024. The log2 fold change in [13] was -0.021; in experiment [14] it was -0.019; in experiment [15] it was 0.028; in experiment [16], 0.857 (active); in [17] it was -0.041; in [18], -0.033. In addition, the results for the log2 fold change in [19] and in experiment [20] were 0.03 and 0.009, respectively.

With ISOC2 (UniProt Q96AB3), the log2 fold change in [1] is -0.036; in experiment [2], 0.038; in experiment [3] it was 0.023; in experiment [4], 0.05; in [5], -0.038; in experiment [6] it was -0.076. Besides, the log2 fold change in [7] was -0.065; in experiment [8], -0.014; in experiment [9], -0.058; in experiment [10], 0.095; in [11] it was 0.012; in [12], 0.022. The log2 fold change was 0.026 in experiment [13]; 0.091 in experiment [14]; 0 in experiment [15]; -0.053 in experiment [16]; -0.017 in experiment [17]; -0.05 in experiment [18]. The results for the log2 fold change in [19] and in experiment [20] were -0.045 and -0.036, respectively.
